Screens deposited in PubChem by National Center for Advancing Translational Sciences (NCATS).
Cruzain noTriton – cruzain (T. cruzi) inhibition without detergent | P25779 | purified cruzain, Z-FR-AMC fluorescence, no detergent | Potency, µM, for the others: max response, negative = inhibition, usual class: inhibitors | 200,000 compounds, 2.3% hits;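 also: plate controls were enzyme without inhibitor for no effect and buffer without enzyme for full effect; nearly all actives have a fitted effect of over 40% in size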
Target sequence (P25779 123-467 limits assumed): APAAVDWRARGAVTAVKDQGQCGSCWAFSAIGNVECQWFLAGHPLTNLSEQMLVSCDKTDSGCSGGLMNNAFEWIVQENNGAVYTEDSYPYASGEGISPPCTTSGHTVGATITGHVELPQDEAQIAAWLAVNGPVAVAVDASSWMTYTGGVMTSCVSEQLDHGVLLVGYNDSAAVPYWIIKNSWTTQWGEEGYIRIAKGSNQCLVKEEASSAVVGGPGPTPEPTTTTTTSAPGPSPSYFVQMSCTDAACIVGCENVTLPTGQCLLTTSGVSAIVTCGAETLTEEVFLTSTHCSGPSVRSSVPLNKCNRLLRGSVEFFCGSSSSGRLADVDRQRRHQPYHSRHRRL
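Purified cruzain at 1.5 nM, pre-incubated 15 min with compound at room temperature in 100 mM sodium acetate pH 5.5, 5 mM DTT, 0.00005% Triton X-100. Reaction started with 2 uM Z-FR-AMC; AMC fluorescence increase over 60 s gives rate.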
Cruzain Triton – inhibitors of Trypanosoma cruzi cruzain with detergent; P25779; purified cruzain, Z-FR-AMC fluorescence, 0.01% Triton; Potency, µM, for the others: max response, negative = inhibition, most hits filed as inhibitors; 200,000 compounds, 0.43% hits; AID 1478;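 also: plate controls were neutral wells for no effect and buffer without enzyme for full effect; nearly all actives have a fitted effect of over 40% in size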
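Steps: dispense cruzain (1.5 nM final) in acetate buffer pH 5.5 with DTT and 0.01% Triton X-100; pin-transfer compounds; incubate 15 min RT; add Z-FR-AMC (2 uM final); read fluorescence every 30 s, using the 60 s intensity change.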
Giardia FBPA inh – Giardia lamblia aldolase inhibition | purified Giardia FBPA | 290,000 compounds, 0.71% hits | AID 2451 | A8B2U2 | Potency, µM (series often up to 59.6 µM), without a hit: at the top dose activity, negative = inhibition, usual class: inhibitors; also: nearly all actives have a fitted effect of over 55% in size
Target sequence (A8B2U2 whole entry, looked up): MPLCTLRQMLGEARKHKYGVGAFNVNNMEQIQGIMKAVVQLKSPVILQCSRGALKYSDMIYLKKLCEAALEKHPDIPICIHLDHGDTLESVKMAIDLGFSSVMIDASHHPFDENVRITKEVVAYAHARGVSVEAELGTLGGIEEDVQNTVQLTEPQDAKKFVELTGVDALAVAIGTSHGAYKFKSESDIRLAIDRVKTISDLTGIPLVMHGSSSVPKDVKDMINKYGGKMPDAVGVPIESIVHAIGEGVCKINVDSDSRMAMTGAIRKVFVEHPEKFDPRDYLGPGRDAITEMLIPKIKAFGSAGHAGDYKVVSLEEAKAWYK
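40 nM FBPA preincubated 10 min at RT with compound (up to 57.5 uM final), then substrate plus GAPDH/TPI/NAD/arsenate coupling and diaphorase/resazurin added. Fluorescence read after 20 min at RT, 525/598 nm.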
Starred values were filed as active, the others as inactive; u = inconclusive; x = not tested or not shown; [ ] = dose if it differs, or a comment. Only a selection was taken, and hits are over-represented in it overall. Calls follow the shape of the dose curve; as a rule, active = well fitted curve in the direction sought with a large enough effect; inconclusive = small, poorly fitted or top-dose-only effect, or another doubt; inactive = no such curve, though single readings can be large; an effect the other way counts as inactive or inconclusive. Unless noted, % is scaled to controls: 0 for no effect and ±100 for the full control effect; potency is read from the fitted curve at half-maximal effect.

SMILES	Cruzain noTriton	Cruzain Triton	Giardia FBPA inh
O=C(COc1ccc(Cl)cc1)Nc1cc(S(=O)(=O)N2CCCCC2)ccc1N1CCCCC1	15.8µM*	-1.8%	2.2%
Cc1cccc(C(=O)N/N=C/c2ccccn2)c1	6.6%	-3.2%	13.2%
COc1ccc(-n2c(=O)cc(N3CCN(c4ccccc4)CC3)[nH]c2=O)cc1	-2.6%	4.8%	1.7%
OC[C@@H]1[C@@H](c2ccc(F)cc2)C(c2cccc(Cl)c2)=NN1c1ccccc1	31.6µM*	-0.4%	-13.5%[89.2 µM]
Cc1cc(-c2nnc3n2N=C(c2ccccc2)CS3)n[nH]1	x	x	-8.7%
O=C(NNC(=O)c1ccc(S(=O)(=O)N2CCCCC2)cc1)c1ccccc1	x	x	3.4%
COc1ccc(N2CCN(CC(O)COC(c3ccccc3)c3ccccc3)CC2)cc1 (stereo not given)	x	x	-1.3%
Cc1cccc(NC(=O)Cn2cc(S(=O)(=O)c3ccc(F)cc3)c(=O)c3cc4c(cc32)OCO4)c1	u	-3.2%	x
CC1(C)CC(=O)c2cc(-c3nc(-c4ccc(Br)cc4)cs3)c(=O)n(-c3ccccc3)c2C1	-7.2%	-1.7%	x
O=S(=O)(O)CCCc1cccc2ccccc12	-0.6%	3.5%	x
Cc1ccc(C)c(NC(=O)c2nc(S(C)(=O)=O)ncc2N(Cc2ccc(C(C)(C)C)cc2)Cc2ccco2)c1	7.94µM*	-3.2%	x
Cc1cccc(OC(=O)c2cc(-c3ccc4c(c3)OCCO4)on2)c1	7.4%	-7.4%	x
Cc1cc(=O)n2nc(N3CCC(C(=O)Nc4ccc(Br)c(C)c4)CC3)sc2n1	6.8%	-1.0%	x
COc1ccccc1NC(=O)C1=C(C)Nc2nc(SCc3ccc(Cl)cc3)nn2C1c1ccccc1Cl (stereo not given)	-2.1%	-5.9%	x
O=c1c2ccccc2c(C=Nc2ccc(S(=O)(=O)N3CCCCC3)cc2)c(O)n1-c1ccc(Cl)cn1	7.94µM*	4.0%	2.0%
COc1ccccc1CNc1ccnc(-c2ccc(N(C)C)cc2)n1	-13.3%	-3.4%	-20.8%
Cc1sc2nc(COC(=O)c3ccc(N4CCCC(C)C4)c([N+](=O)[O-])c3)[nH]c(=O)c2c1C (stereo not given)	7.94µM*	-5.4%	2.8%
CCCCN(C)CC(O)Cn1cc(/C=C/C(=O)c2ccc(OC)c(OC)c2)c2ccccc21 (stereo not given)	-10.0%	-14.6%	x
O=[N+]([O-])c1cccc(-c2nc(-c3cccs3)c(-c3cccs3)[nH]2)c1	u	-1.0%	-7.1%
O=C(NC1CCN(C(=O)N2c3ccccc3Sc3ccccc32)CC1)c1ccccc1F	20µM*	-5.9%	0.4%
CCOc1ccc(C(=O)NC(=S)Nc2ccccn2)cc1[N+](=O)[O-]	u	-0.9%	u
O=C(Cc1ccccc1)Nc1nc2ccccc2[nH]1	2.3%	0.2%	-2.6%
Cc1csc2nc(COC(=O)c3ccccc3NC(=O)COc3ccccc3F)cc(=O)n12	3.9%	-0.4%	x
Oc1ccc2ccccc2c1Cc1c(O)ccc2ccccc12	-5.3%	-6.4%	x
O=C1C=C(Nc2ccccc2O)c2ccccc2C1=O	-12.9%	-3.3%	17.7µM*
SMILES	Cruzain noTriton	Cruzain Triton	Giardia FBPA inh
O=C(N/N=C/c1c(O)n(CCC2=CCCCC2)c(=S)[nH]c1=O)c1ccccc1	-4.1%	2.5%	u
O=C(CCCCCn1c(=O)c2sccc2n(CC(=O)Nc2cc(C(F)(F)F)ccc2Cl)c1=O)NCc1ccccc1Cl	15.8µM*	-7.4%	x
CC(/C=C1\SC(=S)N(NC(=O)c2ccc(C)cc2)C1=O)=C\c1ccccc1	31.6µM*	-6.0%	-1.2%
CC(C)C[C@H](NC(=O)CNC(=O)[C@H](C)NC(=O)[C@H](CC(C)C)NC(=O)[C@H](CCCNC(=N)N)NC(=O)[C@H](Cc1cnc[nH]1)NC(=O)[C@@H](NC(=O)[C@@H](NC(=O)[C@@H]1CSSC[C@H](NC(=O)[C@@H](N)CO)C(=O)N[C@@H](CC(N)=O)C(=O)N[C@@H]([C@@H](C)O)C(=O)N[C@@H](C)C(=O)N[C@@H]([C@@H](C)O)C(=O)N1)C(C)C)[C@@H](C)O)C(=O)N[C@@H](CC(C)C)C(=O)N[C@@H](CO)C(=O)N[C@@H](CCCNC(=N)N)C(=O)N[C@@H](CO)C(=O)NCC(=O)NCC(=O)N[C@H](C(=O)N[C@H](C(=O)N[C@@H](CCCCN)C(=O)N[C@@H](CC(=O)O)C(=O)N[C@@H](CC(N)=O)C(=O)N[C@@H](Cc1ccccc1)C(=O)N[C@H](C(=O)N1CCC[C@H]1C(=O)N[C@H](C(=O)N[C@@H](CC(N)=O)C(=O)N[C@H](C(=O)NCC(=O)N[C@@H](CO)C(=O)N[C@@H](CCCCN)C(=O)N[C@@H](C)C(=O)N[C@@H](Cc1ccccc1)C(N)=O)C(C)C)[C@@H](C)O)C(C)C)C(C)C)C(C)C	x	x	-3.3%
C[C@]12CC[C@@H]3c4ccc(O)c(O)c4CC[C@H]3[C@@H]1CC[C@@H]2O	x	x	12.6µM*
CN1CCc2nc(N)nc(-c3nc(N)nc4c3CN(C)CC4)c2C1	2.9%	4.2%	x
CCCN1CCN(CCCNC(=O)c2ccc3c(c2)sc2nc(-c4ccc(OC)cc4)cn23)CC1	0.1%	-2.2%	x
O=C(Nc1nc(-c2ccccc2)c(-c2ccccc2)s1)c1ccc(S(=O)(=O)N2CCCCC2)cc1	3.98µM*	0.7%	7.4%
Cc1ccccc1NC(=O)C1CCC(CNS(=O)(=O)c2ccc3c(c2)C(C)(C)C(=O)N3C)CC1 (stereo not given)	u	0.1%	x
CCOC(=O)N/N=C1/C[C@@H](O)[C@@H](O)[C@@H]2[C@@H]3C(=O)N(C[C@@H]4CCCO4)C(=O)[C@H]3CC[C@@H]12	x	x	-1.6%[12.9 µM]
CCCC1(c2ccccc2)NC(=O)N(CC(=O)Nc2sc(-c3ccccc3)cc2C(=O)OCC)C1=O (stereo not given)	7.94µM*	1.4%	0.2%
O=C(NCCCN1CCc2ccccc2C1)C1CCN(c2nnc(-n3cccc3)s2)CC1	-24.1%	25.1µM*	-29.3%
OC[C@@H]1[C@@H](c2ccc(Cl)cc2)C(c2cccc(Cl)c2)=NN1c1ccccc1	25.1µM*	2.0%	-3.0%
Cc1ccnc(NC(=O)c2c(O)c3ccccc3n(C)c2=O)c1	u	0.0%	1.5%
COc1ccc(C2=Nn3c(nnc3-c3cc(OC)ccc3OC)SC2)c(OC)c1	x	x	-2.2%
COc1ccc(N2C(=O)CCSC23C(=O)N(Cc2ccc(F)cc2)c2ccccc23)cc1 (stereo not given)	6.5%	-3.8%	x
COc1ccc(COC(=O)N/N=C2/C[C@@H](O)[C@@H](O)[C@@H]3[C@@H]4C(=O)N(C5CCCCC5)C(=O)[C@H]4CC[C@@H]23)cc1	x	x	-2.6%[12.9 µM]
Cc1ccc(C2c3c(-c4ccccc4O)n[nH]c3C(=O)N2CCc2ccccc2)cc1 (stereo not given)	u	-11.2%	x
Cc1cccc(N=Nc2c(C)c(C#N)c(O)[nH]c2=O)c1	x	x	-6.3%
CC1CCCCN1S(=O)(=O)c1ccc(C(=O)Nc2ccccc2-c2nc3ccccc3[nH]2)cc1 (stereo not given)	u	-4.9%	-1.3%
CCOc1ccc(C(=O)Nc2ccc(N3CCCC3)cc2)cc1	7.94µM*	-14.6%	-12.2%
Cn1nccc1C(=O)Nc1ccn(C23CC4CC(CC(C4)C2)C3)n1	-7.2%	-5.0%	6.3%
CC(/C=C1\SC(=S)N(NC(=O)c2ccncc2)C1=O)=C\c1ccccc1	x	x	-16.0%
CCC#N	-2.4%	2.7%	x
N#CC1=C2SCN(Cc3ccccc3)CN2C(=O)CC1c1cccs1 (stereo not given)	-16.3%	-4.5%	u
SMILES	Cruzain noTriton	Cruzain Triton	Giardia FBPA inh
O=C1/C(=C/Nc2ccc3c(c2)OCO3)CCc2ccccc21	12.6%	0.0%	14.1µM*
O=[N+]([O-])c1cccc(/C([O-])=C(/C(=S)Nc2ccccc2)[n+]2ccccc2)c1	25.1µM*	-22.2%	-20.5%
CC(C)(C)c1ccc(C(=O)N/N=C/c2ccccn2)cc1	x	x	-1.7%
COc1cc(-c2cccs2)cc(=O)c2c(C)oc(C)c12	20µM*	-5.1%	u
Cc1ccc(N2C(=O)CS(=O)(=O)C23C(=O)N(Cc2ccc(Cl)cc2)c2ccccc23)cc1C (stereo not given)	12.6µM*	-2.7%	x
Nc1ccc(C(=O)OCC(=O)N2CCc3ccccc3C2)cc1[N+](=O)[O-]	31.6µM*	-11.6%	21.5%
O=C(Cc1ccccc1)c1nc2ccccc2s1	-12.9%	-14.9%	-25.3%
